From PubChem BioAssay (NCATS) come the findings set out here.

The structures appear in SMILES notation. Results filed as inconclusive are left out. Values without a mark were called inactive. Activity calls are given as the source filed them. Calls come from the whole dose curve; as a rule, active = well fitted inhibition curve with a large enough effect; inconclusive = small, poorly fitted or top-dose-only effect; inactive = no such curve, though single readings can be large or run the other way.
Potency is the fitted concentration of half-maximal effect.

Chain of Muscarinic acetylcholine receptor M1 (Rattus norvegicus) (P08482 whole entry, looked up): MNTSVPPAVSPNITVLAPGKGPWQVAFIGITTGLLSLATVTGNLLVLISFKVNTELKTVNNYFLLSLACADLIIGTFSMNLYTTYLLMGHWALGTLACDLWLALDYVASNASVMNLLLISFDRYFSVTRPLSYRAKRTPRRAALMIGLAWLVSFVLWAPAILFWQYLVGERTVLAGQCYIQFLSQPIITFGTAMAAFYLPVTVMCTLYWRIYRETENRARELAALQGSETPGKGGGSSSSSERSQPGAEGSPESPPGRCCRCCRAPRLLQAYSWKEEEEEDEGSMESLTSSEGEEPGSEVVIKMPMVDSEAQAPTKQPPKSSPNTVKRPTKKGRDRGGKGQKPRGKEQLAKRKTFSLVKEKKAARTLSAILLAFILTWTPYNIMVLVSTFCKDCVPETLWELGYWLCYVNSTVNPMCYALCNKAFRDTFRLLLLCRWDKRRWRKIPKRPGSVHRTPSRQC

The experiment deals with Muscarinic acetylcholine receptor M1 (Rattus norvegicus) (UniProt P08482). Kind of experiment: qHTS Assay for Antagonists of Acetylcholine Muscarinic M1 Receptor: Measurement of IP-One Response (AID 944). Note: nearly all actives have a fitted effect of over 75% in size. The settings on record: CHO-M1 cells, IP-One HTRF, antagonist mode; series mostly up to 46.1 µM; activity change, negative = inhibition: at the top concentration. The source says:
NIH Molecular Libraries Screening Centers Network [MLSCN]
NIH Chemical Genomics Center [NCGC]
Acetylcholine muscarinic M1 receptor is a G-protein coupled receptor (GPCR) coupling to the Gq G protein. It is mainly expressed in brain and functionally related to the learning and memory processes. The agonists of this receptor have the potential for the treatment of Alzheimer's disease and cognitive impairments associated with Schizophrenia.
Upon an activation of the M1 receptor, phosholipase C (PLC) is activated to produce inositol 1,4,5-trisphosphate (IP3) and diacyl glycerol (DAG). The IP3 is very rapidly hydrolyzed to IP2, IP1 and then inositol by a series of enzymes and Ca2+ is quickly pumped back into ER by the calcium pump on the ER membrane, which effectively switches off the IP3 and Ca2+ signaling. For compound screen, the changes in intracellular free Ca2+ concentration can be measured by the fluorescence calcium dye such as Fura-2, Fluo-3 and Fluo-4 with a fluorescence kinetic plate reader. IP1 or total IPs including IP1, IP2 and IP3 are usually measured as an alternative method for assessing the function of Gq-coupled GPCRs. We have applied a time-resolved fluorescence based (TR-FRET) IP1 assay in which an IP1 specific antibody is used to detect the labeled IP1 tracer. When the cell lysate contains the elevated IP1, the TR-FRET between the labeled antibody and IP1 tracer is disrupted resulting in a reduction in the total signal. Since the TR-FRET is used, a homogenous assay with out cell wash and medium change is possible which also can be miniaturized into the high density format for HTS.
We have obtained a M1-CHO cell line transfected with rat acetylcholine M1 receptor and optimized this IP-One assay with this cell line for compound screening as a counter-screen assay for other Gq-coupled GPCRs.
NCGC Assay Protocol Summary:
The CHO-M1 (CHO-M1) cell line transfected with the rat acetylcholine muscarinic M1 receptor was obtained from American Type Culture Collection (ATCC). The cells were maintained in call culture flasks with F12 Kaighn's media (Invitrogen) supplemented with 10 % FBS, 100 units/ml penicillin, 100 ug/ml streptomycin and 250 ug/ml geneticin (Invitrogen) at 37C, 5 % CO2 in a humidified atmosphere. At 90-95 % confluence, the cells were then detached in 15 ml 0.25 % trypsin by 3 minutes incubation at 37C and centrifuged at 1000 RPM to remove the trypsin solution. The resulting cell pellet was resuspended in the cell freezing media containing 10 % DMSO (Invitrogen) at a density of 4 x 10^7 cells/ml. The aliquots of cells at 0.5 - 1 ml per vial were frozen down slowly at 1 degree C/min using a Cryo 1 degree C freezing container in the presence of isopropanol (Nalgene Nunc, Rochster, NY) overnight in a -80C freezer. The frozen cells were then transferred to liquid nitrogen for the storage up to one year.
The resuspended frozen cells were plated at 3 ul/well with 2000 cells in the black, tissue culture treated, clear bottom 1536-well plates. The cells were cultured at 37C, 5 % CO2 for overnight to allow the cells recovering from the frozen state. 20 nl/well of compound in DMSO solution was added to the assay plate and incubated for 10 min. Carbachol was prepared in stimulation buffer (10mM Hepes, 1mM CaCl2, 0.5 mM MgCl2, 4.2 mM KCl, 146 mM NaCl, 5.5 mM glucose 50mM LiCl 50mM pH7.4) which was added to the assay plate at 1 ul/well. After an incubation with carbachol at 37C, 5 % CO2 for 30 min, all the wells in the assay plate were added with 1 ul/well of d2 conjugated IP1 (d2-IP1) and 1 ul/well of Eu+ cryptate conjugated anti-IP1 antibody (Eu+-Ab), both from the IP-One kit (Cisbio USA., Inc.). After 10 min incubation at the room temperature, the assay plates were measured in the HTRF detection mode in ViewLux plate reader (Ex=337 nm. Em(1)=620 and Em(2)=665 nm)
1536-well assay protocol:
(1) 4 ul/well containing 2000 M1-CHO cells in 1536 tissue culture treated white plate
(3) Add 23 nl compound diluted in DMSO
[…]
(qHTS replaces the single test concentration by a dilution series.)
In the case of `CCCCCC[C@@H]([C@H](C)O)n1cnc2c(N)ncnc21`, the “activity change, negative = inhibition” value is -40.2%.
As to `CC1CCN(CC[C@@H]2CCCN2S(=O)(=O)c2cccc(O)c2)CC1`, the Potency was 14.1 µM (active).
Regarding `NCCC[C@@](N)(C(=O)O)C(F)F`, the “activity change, negative = inhibition” value was -38.2%.
The same measure, in the same setting: to `FC(F)(F)c1cc(CO[C@@H]2CCCN[C@H]2c2ccccc2)cc(C(F)(F)F)c1` belongs -20.2%.
On the same count and under the same terms, next, `NC[C@@H]1O[C@@H](O[C@H]2[C@@H](O)[C@H](O[C@@H]3[C@H](O)[C@H](N)C[C@H](N)[C@H]3O[C@@H]3O[C@@H](CO)[C@H](O)[C@H](O)[C@@H]3N)O[C@H]2CO)[C@H](N)[C@H](O)[C@@H]1O`: -33.4%.
In the case of `CC(=O)O[C@@H]1C[C@]2(C)[C@H](C[C@@H](O)[C@H]3[C@@]4(C)CC[C@@H](O)[C@@H](C)[C@@H]4CC[C@@]32C)/C1=C(\CCC=C(C)C)C(=O)O`, the “activity change, negative = inhibition” value was -18%.
`CCCCC[C@H](O)CCCC(=O)O`: the “activity change, negative = inhibition” value is -22.9%.
Same read-out and setting: to `N[C@H](Cc1cccc(-c2ccccc2CP(=O)(O)O)c1)C(=O)O` belongs -41.4%; to `C[C@@]12CCC(=O)C=C1CC[C@@H]1[C@@H]2[C@H](O)C[C@]2(C)[C@@H]1CC[C@]2(O)C(=O)COC(=O)CCC(=O)O`, -19%.
As to `COc1cc([C@H]2c3cc4c(cc3[C@@H](O)[C@@H]3COC(=O)[C@H]23)OCO4)cc(OC)c1OC`, the “activity change, negative = inhibition” value is -42.2%.
As to `COC(=O)C1=C(C)NC(C)=C(C(=O)OCCN(C)Cc2ccccc2)[C@@H]1c1cccc([N+](=O)[O-])c1`, the Potency was 17.8 µM (active).
As for `COc1cccc2c1[C@@H]1CN(CCCCn3c(=O)[nH]c4c(sc5ncc(-c6ccccc6)nc54)c3=O)C[C@H]1CO2`, the “activity change, negative = inhibition” value was -32.6%.
Consider `O=C(/C=C\c1ccc(O)cc1)c1ccc(O)cc1O`, for which the “activity change, negative = inhibition” value was -27.3%.
Consider `CCCCC#Cc1nc(N)c2ncn([C@@H]3O[C@@H](C(=O)NCC)[C@H](O)[C@@H]3O)c2n1`, for which the “activity change, negative = inhibition” value is -12.3%.
Still for that read-out and setting: to `O=c1[nH]c(=O)n([C@H]2C[C@H](O)[C@H](CO)O2)cc1/C=C\Br` belongs -28.5%.
Still for that read-out and setting: to `CCN1CCC[C@@H]1CNC(=O)c1c(O)c(Cl)cc(Cl)c1OC` belongs -23.9%; to `Nc1ncnc2c1ncn2[C@@H]1O[C@@H](CO)[C@H](O)[C@@H]1O`, -43.8%.
`NC(=S)c1ccc[n+]([C@@H]2O[C@@H](COP(=O)([O-])OP(=O)(O)OC[C@@H]3O[C@@H](n4cnc5c(N)ncnc54)[C@@H](OP(=O)(O)O)[C@H]3O)[C@@H](O)[C@H]2O)c1`: the “activity change, negative = inhibition” value is -17.9%.
On the same count and under the same terms, to `Nc1ncnc2c1ncn2[C@@H]1O[C@@H](COP(=O)(O)OP(=O)(O)OP(=O)(O)OP(=O)(O)OC[C@@H]2O[C@@H](n3cnc4c(N)ncnc43)[C@@H](O)[C@H]2O)[C@H](O)[C@@H]1O` belongs -12.8%; to `Cn1c(=O)c2c(nc(/C=C\c3cccc(Cl)c3)n2C)n(C)c1=O`, -42.7%; to `C/C=C1\C(=O)C[C@@H]2[C@@H]3CCC4=CC(=O)CC[C@@]4(C)[C@H]3CC[C@@]12C`, -40.4%.
Consider `O=C1[C@@H]2C=CC=CC2=NC(=S)N1CCN1CCC(=C(c2ccc(F)cc2)c2ccc(F)cc2)CC1`, for which the “activity change, negative = inhibition” value was -12.5%.
In the case of `CCCCCCCCCC(=O)N[C@@H](CN1CCOCC1)[C@@H](O)c1ccccc1`, the “activity change, negative = inhibition” value is -17.2%.
Take `O[Si@](CCCN1CCCCC1)(c1ccc(F)cc1)C1CCCCC1`: the Potency was 1.41 µM (active).
For `CCCN(CCc1ccccc1)[C@H]1CCc2c(O)cccc2C1`, the Potency is 2.82 µM (active).
For the molecule `Nc1ccn([C@@H]2O[C@@H](CO)[C@@H](O)[C@H]2O)c(=O)n1`, the “activity change, negative = inhibition” value was -19.2%.
As to `CN1CCN([C@@H]2Cc3ccccc3Sc3ccc(Cl)cc32)CC1`, the Potency was 10 µM (active).
As to `OC[C@@H]1O[C@@H](n2cnc3c(Nc4ccccc4)ncnc32)[C@@H](O)[C@H]1O`, the “activity change, negative = inhibition” value is -21.8%.
The same measure, in the same setting: to `CCCCCCCCCCCCCCCCCCNC(=O)OC[C@@H](COP(=O)([O-])OCC[n+]1ccsc1)OC` belongs -9.12%.
On the same count and under the same terms, to `CNC(=O)[C@@H]1O[C@@H](n2cnc3c(NCc4cccc(I)c4)ncnc32)[C@H](O)[C@@H]1O` belongs -28.7%; to `O=C(O)C[C@@H]1CCCc2ccccc2[C@H]1O`, -26.9%.
